High-throughput results (PubChem)
Coupling enz = counter-screen for Giardia aldolase inhibitors: coupling enzyme system; coupling enzyme system counterscreen, AmpLite Red fluorescence; activity change, negative = inhibition, % at 58.2 µM, hits read low; 290,000 compounds, 0.67% hits; AID 2472; in the data active = activity change below about -30%
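Fluorescence at 525 nm excitation and 598 nm emission measured inhibition of the coupled detection system without aldolase. Compounds (at 57.5 uM final) were preincubated 10 min at room temperature with coupling enzyme reagent before a 20 min substrate/AmpLite Red step.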
Tau fluor counter = counter-screen for tau fibril formation inhibitors. tau K18 P301L Alexa594 fluorescence, heparin fibrillization. 280,000 compounds, 0.93% hits. Potency, µM (top dose mostly 57.7 µM), without a hit: at the highest dose activity change, negative = decrease; also: potency is read from the fitted curve at half-maximal effect; nearly all actives have a fitted effect of over 55% in size
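Human K18 P301L tau (15 uM unlabeled plus 0.24 uM Alexa 594-labeled, final) in 100 mM sodium acetate pH 7 was mixed with compound and 20 uM heparin and incubated 6 hr at 37 C.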
Tau fibril FP = tau fibrillization inhibition (FP). P10636. K18 P301L tau heparin fibrillization, Alexa594 FP, 6 h. Potency, µM (series often up to 57.7 µM), inactives show at the top dose activity, negative = inhibition, usual class: inhibitors. 280,000 compounds, 0.39% hits. AID 1468; also: potency is read from the fitted curve at half-maximal effect; nearly all actives have a fitted effect of over 55% in size
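Compound effects on tau fibrillization are measured by Alexa 594 fluorescence polarization (ex 555, em 632 nm). K18 P301L tau is used at 15 uM with 0.24 uM labeled tracer, and 20 uM heparin induces aggregation over 6 hr at 37 C.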
Tau fibril ThT = inhibitors of human tau fibril formation, thioflavin T binding; P10636; Potency, µM (highest dose often 57.4 µM), for the others: at the highest dose activity, negative = inhibition, most hits filed as inhibitors; recombinant tau K18 P301L, heparin-induced fibrillization, ThT fluorescence; 270,000 compounds, 2.1% hits; also: potency is read from the fitted curve at half-maximal effect; nearly all actives have a fitted effect of over 55% in size
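Using a mix of unlabeled (15 uM) and Alexa 594-labeled (0.24 uM) tau K18 P301L, heparin-triggered fibrillization over 6 hr at 37 C was scored by ThT fluorescence.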
USP1-UAF1 inh = inhibitors of human USP1/UAF1 deubiquitinase; O94782; recombinant USP1/UAF1, Ub-Rhodamine cleavage fluorescence; Potency, µM (doses to about 57.1 µM), without a hit: at the highest dose activity change, negative = inhibition, usual class: inhibitors; AID 743255; 390,000 compounds, 0.23% hits; also: potency is read from the fitted curve at half-maximal effect; nearly all actives have a fitted effect of over 60% in size
Target sequence (O94782 whole entry, looked up): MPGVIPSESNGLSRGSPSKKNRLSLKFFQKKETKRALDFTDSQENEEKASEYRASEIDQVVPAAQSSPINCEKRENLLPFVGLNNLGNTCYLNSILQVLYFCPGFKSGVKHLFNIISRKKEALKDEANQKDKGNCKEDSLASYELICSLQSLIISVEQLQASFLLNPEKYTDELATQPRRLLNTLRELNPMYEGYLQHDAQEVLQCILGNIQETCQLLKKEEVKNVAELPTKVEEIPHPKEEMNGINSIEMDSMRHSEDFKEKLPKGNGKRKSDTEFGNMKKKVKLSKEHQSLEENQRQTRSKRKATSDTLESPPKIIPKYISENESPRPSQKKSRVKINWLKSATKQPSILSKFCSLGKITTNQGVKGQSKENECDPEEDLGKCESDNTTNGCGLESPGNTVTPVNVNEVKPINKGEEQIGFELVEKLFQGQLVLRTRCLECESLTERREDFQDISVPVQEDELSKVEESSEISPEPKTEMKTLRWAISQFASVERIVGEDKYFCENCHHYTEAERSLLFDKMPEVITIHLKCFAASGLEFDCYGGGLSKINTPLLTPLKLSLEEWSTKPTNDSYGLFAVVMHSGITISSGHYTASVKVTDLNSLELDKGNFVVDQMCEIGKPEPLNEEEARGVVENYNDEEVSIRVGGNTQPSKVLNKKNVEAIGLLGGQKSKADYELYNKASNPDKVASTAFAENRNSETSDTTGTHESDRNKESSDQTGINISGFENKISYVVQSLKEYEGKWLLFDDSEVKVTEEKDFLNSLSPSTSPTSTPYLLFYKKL
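Step one: compound is pinned into 1nM USP1/UAF1 in HEPES pH 7.8 buffer with TCEP. Step two: 15 min room-temperature incubation. Step three: Ub-Rho (150nM final) starts cleavage, tracked by fluorescence over six one-minute reads.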
* marks the source's active call; other numbers are inactive results; ? = inconclusive; · = not tested or not shown; [ ] = another dose, or the depositor's remark. Only some compounds are listed: those with a hit (about 2.3% of all), similar ones and a draw of the others. Unless noted, calls follow the shape of the dose curve; as a rule, active = well fitted curve in the direction sought with a large enough effect; inconclusive = small, poorly fitted or top-dose-only effect, or another doubt; inactive = no such curve, though single readings can be large; an effect the other way counts as inactive or inconclusive. % is scaled to controls: 0 for no effect and ±100 for the full control effect.

SMILES	Coupling enz	Tau fluor counter	Tau fibril FP	Tau fibril ThT	USP1-UAF1 inh
COc1cc(C2SC[C@H]3C(=O)N(c4ccccc4)C(=O)N23)cc(OC)c1OC (stereo partly drawn)	·	-11.0%	-10.4%	-7.4%	-3.5%
COc1cc(C(c2c(C)[nH][nH]c2=O)c2c(C)[nH][nH]c2=O)cc([N+](=O)[O-])c1O	-28.4	-25.4%	?	14.1µM*	?
NCCNc1ccc([N+](=O)[O-])c(Sc2nc3ccccc3[nH]2)c1	2.7	?	-5.1%	?	1.9%
CCCCN(C)CCNC(=O)C1CCCN(S(=O)(=O)c2ccc3c(c2)oc(=O)n3C)C1 (stereo not drawn)	·	-10.6%	-7.7%	-1.8%	-27.5%
Cc1cc(C)n2[nH]c(=O)c(N=Nc3ccc(S(N)(=O)=O)cc3)c2n1	0.2	-1.5%	-1.2%	?	-10.2%
Cc1cccc(C)c1NC(=O)CCS(=O)(=O)c1ccc2c(c1)CC(C)N2C(=O)C1CC1 (stereo not drawn)	·	-6.2%	7.1%	-7.2%	10.2%
COc1ccc(S(=O)(=O)Nc2ccccc2)cc1	·	·	·	·	5.9%
Cc1cc(C)cc(OCC(=O)Nc2cccc(-c3nc4ccccc4[nH]3)c2)c1	·	11.2µM*[quencher]	22.4µM*	-14.2%	-10.5%
CC(/C=C/c1ccco1)=N\NC(=O)c1cccnc1	-9.5	-25.9%	?	28.2µM*	?
CCn1c(=S)ccc2ccc(OC)cc21	2.2	0.2%	-0.6%	?	-11.4%
C/C=C(/C)C(=O)O[C@H]1CC(C)=CC(=O)[C@@]2(C)CC[C@@](O)(C(C)C)[C@H]12	5.0	·	·	·	·
O=C(NCCc1ccccc1)c1c[nH]c2ccc(S(=O)(=O)Nc3ccc(F)cc3F)cc2c1=O	·	?	?	20.1%	-17.9%
NC(=O)c1ccc(NC(=O)COC(=O)c2c3c(nc4ccccc24)/C(=C\c2cccs2)CCC3)cc1	0.9	?	4.47µM*	-10.2%	-3.0%
FC(F)(F)c1cc(NC(=S)Nc2ccc3cc4ccccc4cc3c2)cc(C(F)(F)F)c1	-0.2	?	1.2%	?	·
Cc1cc(OC(C)C(=O)N2CCN(CCc3ccccn3)CC2)ccc1Cl (stereo not drawn)	·	-5.4%	-2.0%	1.8%	-11.7%
CC(C)c1ccc(S(=O)(=O)/N=C2\C=C(NS(=O)(=O)c3ccccc3)C(=O)c3ccccc32)cc1	-31.9*	·	·	·	?
CCC1CO/C(=C(\C(Cl)=C(Cl)Cl)[N+](=O)[O-])N1 (stereo not drawn)	-0.7	-18.8%	?	35.5µM*	-11.2%
O=c1cc(-c2ccc(O)cc2)oc2c(O)c(O)c(O)c(O)c12	-66.3*	?	?	14.1µM*	10µM*
COc1cc(NCCCCCCCN)c2ncccc2c1	-36.7*	-3.0%	5.0%	7.5%	?
CC(C)CC(=O)Nc1nc2c(s1)CC(C(C)(C)C)CC2 (stereo not drawn)	·	9.3%	3.4%	6.5%	-15.6%
Cc1ccccc1CNC(=O)Cc1ccc(NC(=O)N2CCCCc3ccccc32)cc1	·	-1.9%	-0.6%	-4.3%	?
Cc1ccc(NC2=C(NC(=O)c3ccccc3)C(=O)c3ccccc3C2=O)cc1Cl	-47.6*	?	?	15.8µM*	?
COc1cccc(/C=C2\CCc3ccccc3C2=O)c1	-2.0	-21.2%	-11.5%	?	?
N#C/C(=C\c1ccc2c(c1)OCO2)C(N)=S	0.1	-14.7%	0.8%	-16.7%	1.6%
C/C=C/c1ccc2oc(-c3ccc(O)cc3)c(C)c2c1	2.8	14.1µM*[quencher]	?	17.8µM*	·
SMILES	Coupling enz	Tau fluor counter	Tau fibril FP	Tau fibril ThT	USP1-UAF1 inh
Clc1cccc(/C(Cc2nc3ccccc3[nH]2)=N\Nc2ccccc2)c1	1.2	7.08µM*[quencher]	?	?	-10.0%
CCOC(=O)Cn1c(=O)n(CC2CCCO2)c2nc(-c3ccc(OCC)cc3)nc(C(N)=O)c21 (stereo not drawn)	·	-17.3%	-2.8%	-7.4%	-24.4%
Nc1c(C(=O)NCc2ccco2)c2nc3ccccc3nc2n1CCc1ccc(F)cc1	-34.0*	?	?	?	-8.6%
NS(=O)(=O)c1ccc(N=Nc2c(O)c(C(=O)O)cc3ccccc23)cc1	-21.2	?	?	5.01µM*	-9.8%
CCOc1ccc(Nc2ccc(N3C(=O)CCC3=O)cc2[N+](=O)[O-])cc1	3.0	?	-4.8%	5.01µM*	-23.0%
CC(=O)N1CCn2c3c(c(=O)c4cc(C)ccc42)CCC31 (stereo not drawn)	-42.3*	?	?	25.1µM*	31.6µM*
Cc1cccc(NC(=O)c2nc[nH]c2C(=O)N[C@@H](CC(C)C)C(=O)OC(C)(C)C)c1	-5.8	?	12.6µM*	7.6%	-14.3%
COc1ccccc1CNC(=O)c1c(N)n(CCCN2CCOCC2)c2nc3ccccc3nc12	-26.1	?	-7.9%	25.1µM*	?
CCN(CC)CCn1c(-c2ccccc2)nc2c(NCc3ccccc3)nc(C)nc21	1.1	-12.9%	-8.1%	-3.8%	·
COc1ccc(N=C2S/C(=C\c3ccc(OC(C)C(=O)O)c(OC)c3)C(=O)N2CCc2c[nH]c3ccccc23)cc1 (stereo not drawn)	-1.9	?	-2.1%	28.2µM*	-21.8%
CCOC(=O)c1ccc(NC(=O)c2cn(-c3ccccc3)nc2-c2ccncc2)cc1	-2.7	?	28.2µM*	-4.3%	-5.6%
CCCCn1c(SCC(=O)NCc2ccco2)nc2ccc(N3CCOCC3)cc2c1=O	-40.1*	-1.8%	-3.7%	-7.0%	-13.0%
O=C(COCc1cc(-c2ccc3c(c2)OCO3)on1)Nc1cccc(O)c1	·	-21.4%	-11.5%	?	-16.3%
CC1=NN(c2ccccc2)C(=O)/C1=C\c1ccc(Br)s1	-7.6	?	-0.6%	12.6µM*	-23.3%
Cc1ccc(Cl)cc1NC(=O)Cn1c(=O)cc(C)c2c(C)nn(C)c21	·	-6.0%	-6.6%	-10.2%	-28.5%
COCCN1C=C2C(=O)C(C)(OC(=O)CCC(=O)OC)C(=O)C(Br)=C2C=C1c1ccc(OC)cc1 (stereo not drawn)	-30.1*	-9.3%[11.6 µM]	-5.1%[11.6 µM]	-11.4%[11.5 µM]	25.1µM*
O=S(=O)(O)c1ccc2c(c1)-c1nc-2nc2[nH]c(nc3nc(nc4[nH]c(n1)c1ccc(S(=O)(=O)O)cc41)-c1ccc(S(=O)(=O)O)cc1-3)c1ccc(S(=O)(=O)O)cc21	-9.2	·	·	·	·
COc1cc([N+](=O)[O-])c2nccnc2c1	1.3	-3.4%	-0.6%	-1.1%	-5.1%
Cc1ccc(Nc2nc3ccccc3c3nnc(C)n23)c(C)c1	·	?	-7.3%	?	?
O=C1C2C3C=CC(CC3)C2C(=O)N1c1ccc2c(c1)OCO2 (stereo not drawn)	1.7	-5.5%	-1.6%	-5.1%	-9.0%
COc1ccc(/C=N/NC(=O)CCN2CCN(c3ccccc3)CC2)c(OC)c1OC	2.1	-6.3%	7.9%	-16.3%	-7.2%
CN(C)c1ccc(N=Nc2ccccc2C(=O)OCC(=O)NCC2CCCCC2)cc1	4.3	14.3%	?	1.78µM*	-22.3%
O=C(N/N=C/c1cn(-c2cccs2)nc1-c1ccccc1)c1ccc(O)cc1	-1.4	10µM*[quencher]	?	4.7%	-8.5%
O=[N+]([O-])c1ccc(O)c(C=Nc2ccc3c(c2)OCCO3)c1	-0.1	2.6%	5.6%	1.2%	-22.5%
CCc1ccc(S(=O)(=O)/N=C2\C=C(NS(=O)(=O)c3ccccc3)C(=O)c3ccccc32)cc1	-33.9*	·	·	·	25.1µM*
CCOC(=O)c1c(-c2ccc(C)cc2)csc1NC(=O)c1cc(=O)c2cc(C)ccc2o1	·	-24.1%	?	25.1µM*	?
